Compound activity: PubChem BioAssay, The Scripps Research Institute Molecular Screening Center
NCOA1 inh = human NCOA1 inhibition. HEK293 GAL4-SRC1 luciferase reporter, luminescence. inhibition, % at 3.6 µM. 0.12% of 360,000 active;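 active = inhibition above the campaign mean plus 3 SD, with each screening campaign given its own cutoff, cut at about 60% in these data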;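 also: 0% = DMSO treated cells and 100% = gossypol at 36 µM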
LRH-1 inv ag = suppresses constitutive activity of human LRH-1; O00482; HEK293T StAR-luciferase reporter, LRH-1 transfected, 24 h; inhibition, % at 3.6 µM; 0.13% of 360,000 active;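 active = inhibition above the mean inhibition of all tested compounds plus 3 SD, cut at about 73% in these data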;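 also: 0% = DMSO wells and 100% = reporter-only cells lacking LRH-1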
SRC3 inh = inhibitors of human steroid receptor coactivator 3 (SRC3); Q9Y6Q9; inhibition, % at 3.6 µM; HEK293 GAL4-SRC3 luciferase reporter, luminescence; 0.17% of 360,000 active; AID 588352;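 active = inhibition above a per-campaign cutoff, the mean of all compounds plus 3 SD, cut at about 60% in these data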;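 also: 0% = DMSO-treated cells and 100% = gossypol-treated cells at 36 µM; higher means less SRC3-driven luciferase light from the GAL4 reporter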
COUP-TFII inh = inhibitors of human COUP-TFII (NR2F2). P24468. HEK293T NGFI-A luciferase reporter, luminescence. inhibition, % at 8.6 µM. 0.7% of 370,000 active;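 active = inhibition above a per-plate cutoff, mean inhibition of test wells between control levels plus 3 SD, cut at about 38% in these data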;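 also: cells cotransfected with COUP-TFII expression vector driving the NGFI-A reporter; 0% = median of COUP-TF2 test wells and 100% = reporter-only cells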
SRC2 inh = inhibits human steroid receptor coactivator 2; inhibition, % at 9 µM; Q15596; AID 651957; HEK293 GAL4-SRC2 luciferase reporter, luminescence; 0.17% of 370,000 active;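 active = inhibition above the mean inhibition of all tested compounds plus 3 SD, set per campaign, cut at about 52% in these data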;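 also: 0% = DMSO treated cells and 100% = cells given Gossypol at 36 µM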
VP16 Luc counter = inhibits VP16 reporter, flagging COUP-TFII antagonist hits; shares compounds with COUP-TFII inh; HEK293 Gal4-VP16 luciferase reporter, luminescence; inhibition, % at 8.5 µM; 25% of 2,500 active; AID 687007; in the data active = inhibition above about 13%
COUP-TFII conf = confirmation of human COUP-TFII (NR2F2) inhibitors. shares compounds with COUP-TFII inh. HEK293 NGFI-A luciferase reporter, luminescence. inhibition, % at 8.5 µM. 45% of 2,500 active;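 active = mean inhibition over three repeats above a set limit taken from the earlier primary screen, cut at about 38% in these data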;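 also: 100% = cells given the luciferase reporter alone without the COUP-TF2 vector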
* = called active by the depositor. Most compounds without a hit are left out; they make up all but 0.84% or so of the library.

How did C=CCn1c(O)c(N=NC(=S)Nc2ccccc2F)c2cc(S(=O)(=O)N3CCOCC3)ccc21 do in these assays?
NCOA1 inh: 7.3; LRH-1 inv ag: -1.7; SRC3 inh: 17.3; COUP-TFII inh: 48.6*; SRC2 inh: 14.0; VP16 Luc counter: -1.5; COUP-TFII conf: 28.1

What do the screens show for `COc1ccc(/C=C/C(=O)NC2=NCCS2)c(OC)c1`?
COUP-TFII inh: -44.7

How did O=C(Nc1ccc(C(=O)OC2CCCCC2)cc1)c1ccncc1 do in these assays?
NCOA1 inh: -8.9; LRH-1 inv ag: 18.1; SRC3 inh: 12.2; COUP-TFII inh: 53.0*; SRC2 inh: 10.0; VP16 Luc counter: -8.2; COUP-TFII conf: 12.9

What do the screens show for `CCOC(=O)N1CCN(C(=O)c2ccc3c(c2)N(Cc2ccc(F)cc2)CCS3)CC1`?
NCOA1 inh: 2.2; LRH-1 inv ag: -17.7; SRC3 inh: 11.7; COUP-TFII inh: 37.8*; SRC2 inh: 20.2; VP16 Luc counter: 1.7; COUP-TFII conf: -0.9

Results for C=CCn1c(O)c(N=NC(=S)Nc2ccccc2F)c2ccccc21 ?
NCOA1 inh: 7.7; LRH-1 inv ag: 14.0; SRC3 inh: 15.7; COUP-TFII inh: 21.8; SRC2 inh: 4.6

Results for Cc1ccc(S(=O)(=O)N2CCCCC2)cc1NC(=O)c1ccc2c(=O)n3c(nc2c1)CCCCC3 ?
COUP-TFII inh: 43.2*; SRC2 inh: 8.5; VP16 Luc counter: -2.8; COUP-TFII conf: 14.4

Results for O=c1oc2ccccc2cc1-c1ccc(O)cc1 ?
NCOA1 inh: -85.5; LRH-1 inv ag: -45.5; SRC3 inh: -95.4; COUP-TFII inh: -54.0; SRC2 inh: -14.3

How did COC(=O)c1ccc(N2C(c3ccsc3)=Cc3cc4c(cc3C2CC(=O)c2ccco2)OCO4)cc1 (centres undefined) do in these assays?
LRH-1 inv ag: 28.0; COUP-TFII inh: 43.0*; SRC2 inh: 22.8; VP16 Luc counter: -0.9; COUP-TFII conf: 7.6

Results for O=S1(=O)C=CCN1Cc1cn(Cc2ccc(Cl)cc2)nn1 ?
COUP-TFII inh: -24.2; SRC2 inh: 1.8

What do the screens show for `CC(=O)c1c(C)[nH]c(C(=O)OCCCCN2C(=O)c3ccccc3C2=O)c1C`?
NCOA1 inh: 16.1; LRH-1 inv ag: 10.7; SRC3 inh: 30.3; COUP-TFII inh: 52.9*; SRC2 inh: 20.0; VP16 Luc counter: -0.3; COUP-TFII conf: 60.5*

What do the screens show for `Cc1ccc(NC(=S)NNC(=O)c2cnccn2)cc1`?
COUP-TFII inh: 10.5; SRC2 inh: 19.5

What do the screens show for `O=C(c1ccc(Cl)cc1)N1CCN(c2ccccn2)CC1`?
COUP-TFII inh: -25.2

Results for C#CCN(C[C@@H]1[C@@H](OC(=O)NC2CCCC2)[C@@H](OC(=O)NC2CCCC2)Cn2c(=O)ccc(=O)n21)S(=O)(=O)c1ccc(C)cc1 ?
NCOA1 inh: -6.3; LRH-1 inv ag: 25.8; SRC3 inh: -30.1; COUP-TFII inh: 33.6; SRC2 inh: -29.6

What do the screens show for `O=C(Nc1ccc(F)cc1)OCc1cn(Cc2cccc(C(F)(F)F)c2)nn1`?
COUP-TFII inh: -21.4; SRC2 inh: 6.2

Results for CCOc1ccc(C=Nn2c(-c3cccc(OC(C)C)c3)n[nH]c2=S)cc1 ?
COUP-TFII inh: -4.9; SRC2 inh: -0.4

How did COc1cccc(CCN2CCC(CNS(=O)(=O)c3cc(-c4cc(C)no4)ccc3C)CC2)c1 do in these assays?
NCOA1 inh: -12.2; LRH-1 inv ag: 8.6; SRC3 inh: 27.0; COUP-TFII inh: 41.2*; SRC2 inh: 24.5; VP16 Luc counter: -0.1; COUP-TFII conf: 26.1

What do the screens show for `Cc1ccc(OCCn2c(CCNC(=O)C3CCCCCC3)nc3ccccc32)cc1`?
COUP-TFII inh: 17.5

Results for O=C(Nc1cccc(S(=O)(=O)Nc2ccccc2Cl)c1)c1ccc(Cl)nc1 ?
NCOA1 inh: 32.6; LRH-1 inv ag: 40.7; SRC3 inh: 43.0; COUP-TFII inh: 47.5*; SRC2 inh: 16.1; VP16 Luc counter: 9.9; COUP-TFII conf: 40.0*

How did O=C(N[C@H](Cc1ccccc1)C(=O)N1CCCN(Cc2ccccc2F)CC1)[C@H]1O[C@@H](n2ccc(=O)[nH]c2=O)[C@H](O)[C@@H]1O do in these assays?
COUP-TFII inh: 22.9; SRC2 inh: -9.2

What do the screens show for `COc1cc(C(C)=O)ccc1OCC(=O)Nc1ccc(S(=O)(=O)N2CCCCC2)cc1`?
NCOA1 inh: 7.2; LRH-1 inv ag: 0.2; SRC3 inh: 6.2; COUP-TFII inh: -1.4; SRC2 inh: -21.3

How did CC(C)c1c(C(=O)N/N=C/c2ccc3c(c2)OCO3)nnn1-c1nonc1N do in these assays?
NCOA1 inh: -16.4; LRH-1 inv ag: -12.9; SRC3 inh: 13.1; COUP-TFII inh: 0.7; SRC2 inh: -0.2

How did Cc1ccc(/C=C2/Sc3ccccc3N(CC(=O)NCC3CCCO3)C2=O)cc1 (centres undefined) do in these assays?
NCOA1 inh: 8.3; LRH-1 inv ag: -13.9; SRC3 inh: 4.4

What do the screens show for `COc1cc(NC(=O)NC2CCCCN(Cc3ccc(Cl)cc3)C2=O)cc(OC)c1` (centres undefined)?
COUP-TFII inh: -2.0; SRC2 inh: 10.5

How did N#CC(C#N)c1ccnc2ccccc12 do in these assays?
NCOA1 inh: 56.9; LRH-1 inv ag: 29.5; SRC3 inh: 50.4; COUP-TFII inh: 39.9*; SRC2 inh: 49.9; VP16 Luc counter: 5.6; COUP-TFII conf: 17.5

Results for O=C(CN1C(=O)c2ccccc2S1(=O)=O)c1ccc(Cl)cc1Cl ?
NCOA1 inh: 55.0; LRH-1 inv ag: 59.1; SRC3 inh: 62.0*; COUP-TFII inh: 91.0*; SRC2 inh: 87.1*; VP16 Luc counter: 70.5*; COUP-TFII conf: 90.1*

How did COC(=O)[C@]12C[C@H](CC(=O)N3CCCCC3)C(=O)N(Cc3ccco3)C1=C[C@H](C1CCCC1)O[C@@H]2C do in these assays?
COUP-TFII inh: -19.3; SRC2 inh: 15.4

What do the screens show for `COCCCNC(=O)C[C@H]1C[C@@]2(C(=O)OC)C(=C[C@H](C(C)C)O[C@@H]2C2CC2)N(Cc2cccc3ccccc23)C1=O`?
COUP-TFII inh: 11.9; SRC2 inh: 1.8

What do the screens show for `Cc1nn(C)c(C)c1CN(C)S(=O)(=O)c1ccc2ccccc2c1`?
NCOA1 inh: 14.2; LRH-1 inv ag: 38.6; SRC3 inh: 16.8; COUP-TFII inh: 61.4*; SRC2 inh: 25.2; VP16 Luc counter: 2.4; COUP-TFII conf: 66.1*
